# Unmarked numbers belong to inactive results.
# System: Pseudomonas aeruginosa PA14 dppA1-A5 penta mutant + pBBR5.DppA1 (PA14_58350)
# Assay: respiration area under curve with compound as sole nitrogen source, 24 h (OmniLog AUC (arbitrary units)); higher = more respiration / better utilisation as nitrogen source
# Description: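 Biolog Phenotype MicroArray plates PM6-PM8: each di/tripeptide is the sole nitrogen source. Tetrazolium reduction was read in the OmniLog for 24 h at 37°C and summarised as area under the respiration curve (arbitrary units). Values below 2000 count as no respiration. Strain is the SBP penta mutant complemented with DppA1 on a plasmid under its native promoter. Lys/His/Cys peptides are excluded.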
row,Structure (SMILES),respiration area under curve
1,CC(C)C[C@H](NC(=O)CNC(=O)CN)C(=O)O (plate: PM8),3880 (active)
2,CC(C)C[C@@H](NC(=O)CNC(=O)CN)C(=O)O (plate: PM8),232

# Reference: the supplement of paper PMC4206461
